Results on 65 compounds are retold here after PubChem BioAssay AID488890 (Southern Research Specialized Biocontainment Screening …, 2010).

Hit rate of the full screen: of about 320,000 compounds, about 1,300 (0.41%) were called active. Roughly 3% stayed inconclusive and do not appear here. How the calls were made is not given here. Not all results are given here. Entries with a potency or affinity are not part of this list.

The inhibition is the relative decrease from the control value, in per cent.

A short description of the assay: growth inhibition of non-replicating M. tuberculosis (AID 488890).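 Further: plate controls were DMSO cells for no effect and high antibiotic wells for full effect.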 Particulars: Mycobacterium tuberculosis non-replicating, at 25 µM, stronger effect = higher value.
`CN1C(=O)/C(=C/C=C/c2ccco2)C(=O)NC1=S`: the inhibition was -21.1%.
Then `Cc1ccc(N2C(=O)NC(=O)/C(=C\C=C\c3ccco3)C2=O)cc1C`, with 13%; and `O=C1NC(=O)N(c2ccccc2)C(=O)/C1=C/C=C/c1ccco1`, with -12.6%; and `Cc1cc(C)cc(N2C(=O)NC(=O)/C(=C\C=C\c3ccco3)C2=O)c1`, with 2.52%.
Consider `Cc1ccc(N2C(=O)NC(=O)/C(=C\C=C\c3ccco3)C2=O)cc1`, for which the inhibition amounted to 18.7%.
Then `O=C1NC(=O)N(Cc2ccc(F)cc2)C(=O)/C1=C\C=C\c1ccco1`, with 75.2%.
Turning to `COc1ccc(NC(=O)CCNS(=O)(=O)c2ccccc2F)cc1S(N)(=O)=O`, the inhibition was -0.54%.
`Cc1ccccc1C1c2[nH]c3ccccc3c2CCN1C(=O)c1ccc(=O)n(C)n1` (stereo not given): the inhibition is 10.8%.
Then `CCOC(=O)c1c(C)c(C)n(Cc2ccc(OC)c(OC)c2)c1C`, with 16.5%; and `Cc1cc(C(=O)COc2ccccc2C(N)=O)c(C)n1CC1CCCO1` (stereo not given), with -26.6%.
Then `Cc1cc(C(=O)COc2ccccc2C(N)=O)c(C)n1C`, with 4.7%; and `CCN(CC(=O)NC(=O)NCc1ccco1)Cc1nc2ccccc2c(=O)[nH]1`, with 12.9%.
On to `COCCNC(=O)Cc1c(C)c2c(cc(C)c3c(C(C)(C)C)coc32)oc1=O`, for which the inhibition amounted to 26.6%.
Then `O=C(CCc1nnc2n(Cc3ccc(F)cc3)c(=O)c3ccccc3n12)N1CCN(c2ccccn2)CC1`, with -3.25%.
As to `O=C(Nc1ccc(Cl)cc1)OCCn1nnnc1C(c1ccccc1)N1CCOCC1` (stereo not given), the inhibition amounted to 4.68%.
Then `COc1ccc(S(=O)(=O)N2CCCCC2)cc1NC(=O)c1ccc([N+](=O)[O-])o1`, with 1.5%.
Then `O=C(Nc1ccc(S(=O)(=O)N2CCOCC2)cc1)c1ccc(Cl)s1`, with 5.17%.
As to `CCN1CCN(c2ccc(S(=O)(=O)N3CCCCC3)cc2NC(=O)c2ccccc2)CC1`, the inhibition is -11.8%.
Then `Cc1ccc(NC(=O)c2ccc([N+](=O)[O-])s2)cc1S(=O)(=O)N1CCOCC1`, with 43.2%.
Then `Cc1ccc(C(=O)Nc2cccc(S(=O)(=O)N3CCCC3)c2)o1`, with -4.97%.
Then `O=C(Nc1cc(S(=O)(=O)N2CCOCC2)ccc1N1CCOCC1)c1ccc([N+](=O)[O-])s1`, with 50.4%; and `O=C(Nc1ccc(S(=O)(=O)N2CCOCC2)cc1)c1ccc(Br)o1`, with -0.17%.
In the case of `NS(=O)(=O)c1ccc(NC(=O)c2ccc(S(=O)(=O)N3CCOCC3)o2)cc1`, the inhibition was 1.05%.
With `CCOc1ccc2oc(C(=O)OCC(=O)NC3CCCC3)c(C)c2c1`, the inhibition came to 9.82%.
Then `O=C(c1ccc2c(c1)CCN2S(=O)(=O)c1ccccc1)N1CCN(c2ccc(F)cc2)CC1`, with 18.7%; and `NC(=O)c1sc2nc(N3CCOCC3)c3c(c2c1N)CCCC3`, with 3.31%.
Then `CCN(CC)CCOC(=O)C(Cc1ccco1)Cc1cccc2ccccc12` (stereo not given), with 12.1%; and `COc1ccc2c(c1OC)C(=O)OC2Nc1nc(-c2cc3ccccc3oc2=O)cs1` (stereo not given), with 2.83%.
Then `COc1cc(S(=O)(=O)N2CCOCC2)cc(C(=O)OCC(=O)NC2CCCCC2)c1OC`, with -1.4%.
In the case of `O=C(/C=C/c1cc([N+](=O)[O-])ccc1OC(F)F)Nc1cccc(OC(F)F)c1`, the inhibition was 0.25%.
Then `COCCn1c(=NC(=O)CSCC(=O)N2CCOCC2)sc2ccccc21`, with -8.23%; and `Cn1cccc1C(=O)OCC(=O)Nc1cccc(S(=O)(=O)N2CCOCC2)c1`, with -0.69%.
Turning to `COC(=O)C1=C(c2ccc(OC)c(OC)c2)C[C@@H]2CC[C@H]1N2C(=O)NCc1cc(C)oc1C(F)(F)F`, the inhibition is -13.9%.
Consider `Oc1cccc(Nc2nc(-c3ccccc3Cl)nc3ccccc23)c1`, for which the inhibition amounted to 1.57%.
For the compound `Cc1ccc(C)c(NC(=O)c2cc3ccccc3o2)c1`, the inhibition stood at 75.5%.
Regarding `Cc1ccnc(NC(=O)c2oc3ccccc3c2C)c1`, the inhibition turned out to be 20.3%.
As to `O=C(O)c1ccc(NC(=O)c2cc3ccccc3o2)cc1`, the inhibition amounted to 19.5%.
Then `CC(=O)Nc1cccc(NC(=O)c2cc3ccccc3o2)c1`, with 32.4%.
Then `O=C(Nc1ccc(NC(=O)c2cc3ccccc3o2)cc1)c1ccco1`, with 2.59%.
In the case of `O=C(Nc1ccccc1)c1ccc(OC(=O)c2cc3ccccc3o2)cc1`, the inhibition came to 45.2%.
Then `O=C(COC(=O)c1cc2ccccc2o1)c1ccccc1`, with 51.9%; and `CC(C)C(=O)Nc1cccc(NC(=O)c2cc3ccccc3o2)c1`, with 2.48%.
Then `O=C(CSCc1cnn(-c2ccccc2)c1-n1cccc1)N1CCN(Cc2ccccc2)CC1`, with 2.12%; and `C=CC[C@@H](CC(=O)N[C@H](CO)Cc1ccccc1)C(=O)N[C@@H](COC(=O)[C@@H](CC=C)CC(=O)OC(C)(C)C)Cc1c[nH]c2ccccc12`, with 61%; and `CCN(Cc1ccccc1)C(=O)CSc1nc(C)cc(=O)[nH]1`, with 10.7%.
For the compound `Nc1c(C(=O)Nc2cccc(F)c2)nnn1-c1cccc(C(F)(F)F)c1`, the inhibition was -17.3%.
`COc1cc(C[C@@H]2C(=O)OC[C@H]2Cc2ccc(OC)c(OC)c2)ccc1O`: the inhibition is -6.61%.
As for `O=S(=O)(NCC(c1ccco1)N1CCCCC1)c1ccccc1C(F)(F)F` (stereo not given), the inhibition is 5.94%.
Then `Cc1ccc(C(=O)N(C)CCOc2ccccc2)cc1S(=O)(=O)N1CCCCC1`, with 14.5%; and `O=C(NC1CCCCC1)C(c1cccs1)N(CCCN1CCOCC1)C(=O)c1ccc(-c2ccccc2)[nH]1` (stereo not given), with 44.4%.
`CC(=O)c1ccc(NC(=O)c2cc3ccccc3o2)cc1`: the inhibition worked out at 76.8%.
As for `COc1ccc(NC(=O)c2cc3ccccc3o2)cc1OC`, the inhibition was 53.8%.
Consider `Cc1ccc(C2=NN(CCC(=O)NCc3ccc4c(c3)OCO4)C(=O)CC2)cc1`, for which the inhibition came to 4.59%.
Then `COCCN(C(=O)C1CCCO1)c1c(N)n(CC(C)C)c(=O)[nH]c1=O` (stereo not given), with -18.2%; and `Oc1ccc2oc3c(c2c1C=NCc1ccncc1)CCCC3`, with 3.96%.
Then `NC(=S)N/N=C/c1c(O)c(Br)cc2oc3c(c12)CCCC3`, with 56.5%.
Then `Cc1nnc(SCC(=O)NNC(=O)c2ccco2)n1-c1cccc(Cl)c1`, with -5.26%.
As to `CCC(CC)C(=O)N=C1SC2CS(=O)(=O)CC2N1CCc1ccc(OC)c(OC)c1` (stereo not given), the inhibition is -2.38%.
Then `Cn1nnnc1Sc1ncnc2scc(-c3ccc(-c4ccccc4)cc3)c12`, with 77%.
Then `Cn1nnnc1Sc1ncnc2scc(-c3ccccc3)c12`, with 48.6%; and `Nc1nc(SCCO)[nH]c(=O)c1NC(=O)c1ccco1`, with -5.12%; and `CCCCCN(C(=O)CCC(=O)OCCOc1ccccc1)c1c(N)n(CCCC)c(=O)[nH]c1=O`, with -0.11%.
Then `CCCCN(C)C(=O)c1cc2cc3ccc(OC)cc3nc2o1`, with 71.6%; and `CCN1CCN(C(=O)c2cc3cc4ccc(OC)cc4nc3s2)CC1`, with 18.5%; and `O=c1[nH]c(C2C3CC4CC(C3)CC2C4)nc2ccccc12` (stereo not given), with 21.6%.
